# Test results taken from PubChem BioAssay (Tox21).
# “And” between values parts separate entries of the source, which are not always exact repeats. Equal values may be shown once. A number with no mark means an inactive call. Inconclusive results are not listed. Where a call stands in place of a potency, no number is given. The source made the active and inactive calls. The call rests on the fitted dose curve.
# Key:
# [1] = biological target: Acetylcholinesterase (Homo sapiens) (UniProt P22303); assay: Acetylcholinesterase (AChE) small molecule antagonists: colormetric cell-based qHTS assay (AID 1347395); further: nearly all actives have a fitted effect of over 30% in size
# Outline: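 SH-SY5Y cells, plated overnight at 37 C, were exposed to compounds for 30 min at 37 C and 5% CO2. Acetylthiocholine plus DTNB was then added, and thiocholine from endogenous AChE was quantified colorimetrically after 90 min at 37 C.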
# [2] = biological target: Acetylcholinesterase (Homo sapiens) (UniProt P22303); assay: Acetylcholinesterase (AChE) small molecule antagonists: enzyme-based qHTS assay (AID 1347397); conditions: Potency: AChE enzyme activity inhibition; outcome: AChE enzyme activity inhibition; further: nearly all actives have a fitted effect of over 55% in size
# Outline: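 Colorimetric DTNB read-out of thiocholine released from acetylthiocholine by recombinant human AChE (50 mU/mL as dispensed). Compounds were preincubated 30 min at RT before substrate/DTNB addition, with a 10 min RT reaction.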
# [3] = biological target: Acetylcholinesterase (Homo sapiens) (UniProt P22303); assay: Acetylcholinesterase (AChE) small molecule antagonists: fluorescence cell-based qHTS assay (AID 1347398); conditions: Potency: AChE activity; outcome: AChE activity; further: nearly all actives have a fitted effect of over 50% in size
# Outline: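 SH-SY5Y, 2,000 cells/well, attached overnight; cmpd 30 min 37 C; acetylthiocholine/Thiolite Green cocktail 40 min RT; fluorescence Ex/Em 490/520 nm.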
# [4] = biological target: Acetylcholinesterase (Homo sapiens) (UniProt P22303); assay: Acetylcholinesterase (AChE) small molecule antagonists: enzyme-based qHTS assay with human liver microsomes (AID 1347399); conditions: Potency: qHTS inhibition; outcome: qHTS inhibition; further: nearly all actives have a fitted effect of over 60% in size
# Outline: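 Recombinant human AChE (50 mU/mL in the enzyme mix) and human liver microsomes (0.25 mg/mL final) were preincubated with compound and NADPH (0.25 mg/mL final) for 30 min at 37 C. Acetylthiocholine/DTNB was then added; thiocholine was read colorimetrically after 10 min at room temperature.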
# Potency means the concentration at half of the fitted maximal effect.
# Sequence of Acetylcholinesterase (Homo sapiens) (P22303 whole entry, looked up): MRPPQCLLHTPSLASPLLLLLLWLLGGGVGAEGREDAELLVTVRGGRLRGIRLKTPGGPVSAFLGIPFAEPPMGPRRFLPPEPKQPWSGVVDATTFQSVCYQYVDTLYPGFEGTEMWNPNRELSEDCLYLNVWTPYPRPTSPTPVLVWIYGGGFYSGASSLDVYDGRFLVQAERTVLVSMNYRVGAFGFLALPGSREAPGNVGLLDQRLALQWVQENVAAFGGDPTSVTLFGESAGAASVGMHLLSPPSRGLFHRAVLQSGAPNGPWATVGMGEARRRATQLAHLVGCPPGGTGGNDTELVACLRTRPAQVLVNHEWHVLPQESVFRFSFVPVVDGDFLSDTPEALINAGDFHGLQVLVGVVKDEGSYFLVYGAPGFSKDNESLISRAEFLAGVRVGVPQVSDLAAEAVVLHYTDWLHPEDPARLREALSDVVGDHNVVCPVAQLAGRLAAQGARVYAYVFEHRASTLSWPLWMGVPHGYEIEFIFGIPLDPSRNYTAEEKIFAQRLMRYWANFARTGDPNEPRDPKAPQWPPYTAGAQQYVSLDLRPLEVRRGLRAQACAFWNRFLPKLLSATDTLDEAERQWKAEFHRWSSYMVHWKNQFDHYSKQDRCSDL
Compound,Potency [1],Potency [2],Potency [3],Potency [4],"activity change, negative = inhibition [2]","activity change, negative = inhibition [4]","activity, negative = inhibition [1]","activity change, negative = inhibition [3]"
Cc1ccc2ccc3cccc4ccc1c2c34,inactive,inactive,inactive,inactive,–,–,–,–
CCN(CC)CCCN(c1ccccc1)C1Cc2ccccc2C1,inactive,inactive,inactive,inactive,–,–,–,–
CCCCCCCCO[C@@H]1O[C@H](CO)[C@@H](O)[C@H](O)[C@H]1O,inactive,inactive,inactive,inactive,–,–,–,–
C=CCN1CCc2nc(N)sc2CC1,inactive,inactive,inactive,inactive,–,–,–,–
CC1CNCC(C)O1 (stereo not drawn),inactive,inactive,inactive,inactive,–,–,–,–
CCCCCCCCCCCC(=O)OCC,inactive,inactive,inactive,inactive,–,–,–,–
O=C(/C=C/c1ccc(O)c(O)c1)O[C@@H]1C[C@@](OC(=O)/C=C/c2ccc(O)c(O)c2)(C(=O)O)C[C@@H](O)[C@@H]1O,inactive,inactive,inactive,inactive,–,–,–,–
Nc1ccc2ccccc2c1S(=O)(=O)O,inactive,inactive,inactive,inactive,–,–,–,–
CCCCCCCC/C=C\CCCCCCCCO,inactive,inactive,inactive,inactive,–,–,–,–
CCCCCCCCCOC(C)=O,inactive,inactive,inactive,inactive,–,–,–,–
CCN(CC)CCCC(C)Nc1ccnc2cc(Cl)ccc12 (stereo not drawn),9.52 µM (active),–,3.79 µM (active),–,-3.67% [at 10.5 µM],-0.628% [at 10.5 µM] and -0.0844% [at 23.6 µM],–,–
COC(=O)c1cc(S(N)(=O)=O)ccc1OC,inactive,inactive,inactive,inactive,–,–,–,–
CCOC(=O)[C@@](C)(N)Cc1ccc(O)c(O)c1,inactive,inactive,inactive,inactive,–,–,–,–
CN1CCN(CC(=O)N2c3ccccc3C(=O)Nc3cccnc32)CC1,–,–,–,–,0.584% [at 10.5 µM],-0.472% [at 10.5 µM],0.44% [at 10.5 µM],5.87% [at 10.5 µM]
O=c1cc(-c2ccccc2)oc2ccc3ccccc3c12,inactive,inactive,inactive,inactive,–,–,–,–
CC1CCC(=O)C1=O (stereo not drawn),inactive,inactive,inactive,inactive,–,–,–,–
Cc1nc([N+](=O)[O-])cn1-c1ccc([N+](=O)[O-])cc1,inactive,inactive,inactive,inactive,–,–,–,–
O=C1CCCCO1,inactive,inactive,inactive,inactive,–,–,–,–
C=CN1CCCCCC1=O,inactive,inactive,inactive,inactive,–,–,–,–

Compound,Potency [1],Potency [2],Potency [3],Potency [4],"activity change, negative = inhibition [2]","activity change, negative = inhibition [4]","activity, negative = inhibition [1]","activity change, negative = inhibition [3]"
Cn1c(=O)c2c(ncn2CC(=O)O)n(C)c1=O,inactive,inactive,inactive,inactive,–,–,–,–
COc1cc(OC)nc(NC(=O)NS(=O)(=O)Nc2ccccc2C(=O)N(C)C)n1,inactive,inactive,inactive,inactive,–,–,–,–
NCC[C@H](O)C(=O)N[C@@H]1C[C@H](N)[C@@H](O[C@H]2O[C@H](CN)[C@@H](O)[C@H](O)[C@H]2O)[C@H](O)[C@H]1O[C@H]1O[C@H](CO)[C@@H](O)[C@H](N)[C@H]1O,–,–,–,–,0.773% [at 0.435 µM],-1.18% [at 0.435 µM],-3.35% [at 0.435 µM],5.79% [at 0.439 µM]
CCN1CCC[C@H]1CNC(=O)c1c(OC)ccc(Br)c1OC,inactive,inactive,inactive,inactive,–,–,–,–
CCOC(=O)/C=C/C(=O)OCC,inactive,inactive,inactive,inactive,–,–,–,–
C=CC(=O)NCOCC(C)C,inactive,inactive,inactive,inactive,–,–,–,–
Cc1cc(C(C#N)c2ccc(Cl)cc2)c(Cl)cc1NC(=O)c1cc(I)cc(I)c1O (stereo not drawn),inactive,inactive,inactive,inactive,–,–,–,–
CCCCCCCCCCCCCCCCN(C)C,–,–,–,–,-0.395% [at 10.5 µM],-0.307% [at 10.5 µM],-4.82% [at 10.5 µM],-5.81% [at 10.5 µM]
CC1=NS(=O)(=O)c2cc(Cl)ccc2N1,inactive,inactive,inactive,inactive,–,–,–,–
O=CC(=O)c1ccccc1,2 µM (active),5.03 µM (active),0.283 µM (active),35.6 µM (active),–,–,–,–
O=[N+]([O-])c1ccc2[nH]ncc2c1,inactive,inactive,inactive,inactive,–,–,–,–
Cc1cc(-n2nc3ccc(Cl)cc3n2)c(O)c(C(C)(C)C)c1,inactive,inactive,inactive,inactive,–,–,–,–
CC(=O)C1CCCCC1=O (stereo not drawn),inactive,inactive,inactive,inactive,–,–,–,–
CCC(C)C1CCCCC1=O (stereo not drawn),inactive,inactive,inactive,inactive,–,–,–,–
CC(C)(c1ccc(Oc2ccc3c(c2)C(=O)OC3=O)cc1)c1ccc(Oc2ccc3c(c2)C(=O)OC3=O)cc1,inactive,inactive,inactive,inactive,–,–,–,–
CC1=CCC2C(C1)C2(C)C (stereo not drawn),inactive,inactive,inactive,inactive,–,–,–,–
N#CSCSc1nc2ccccc2s1,inactive,inactive,inactive,inactive,–,–,–,–
O=S(=O)(O)c1ccc2cc(O)c(S(=O)(=O)O)cc2c1,inactive,inactive,inactive,inactive,–,–,–,–
